FAS TE block = blocks the thioesterase domain of human fatty acid synthase | P49327 | recombinant FAS-TE, OMFH fluorogenic substrate, fluorescence endpoint | inhibition, % at 15 µM | 360,000 tested, 0.67% active | AID 602261;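 active = compounds whose normalised, plate-corrected inhibition of enzyme fluorescence in the single-dose primary screen is 50% or more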;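 note: 0% = DMSO with enzyme and 100% = substrate without enzyme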
aDG glyco act = increases alpha dystroglycan glycosylation; Pro5-aDG cells, alpha-DG glycosylation AlphaScreen (IIH6); 0% Pro5, 100% B10-LARGE cell signal; activation, % at 10 µM; 360,000 tested, 0.22% active;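 active = activation of at least 8% versus controls, or a plate z-score of at least 8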;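 note: Pro5 are CHO cells carrying HIG-tagged alpha-DG that lacks glycosylation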
H9c2 protect = protects H9c2 cardiomyocytes from peroxide injury; H2O2 injury protection, ATPLite, 2 h; protection from H2O2 cell death, % at 20 µM; 360,000 tested, 0.63% active;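 active = compounds giving at least 50% protection of heart cells from peroxide-induced death in the single-dose screen, raw or plate-pattern-corrected value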;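 note: 0% = DMSO wells with peroxide and 100% = DMSO wells without peroxide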
beta cell repl = inducers of beta-cell replication in MIN6 cells. 330,000 tested, 0.29% active. proliferation, % at 10 µM. MIN6 cells proliferation, ATPlite luminescence, 48 h; cells starved in 0.2% serum; 100% = growth in 10% serum;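 active = compounds whose signal lies at least 3.5 SD above the mean of all wells on their plate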;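 note: 0% = DMSO-treated cells in low-serum medium and 100% = 10% serum control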
Calpain2 inh = calpain II (pig) inhibition. purified calpain II, fluorogenic peptide substrate, 30 min. inhibition, % at 16 µM. 220,000 tested, 0.37% active;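 active = inhibition above about 50%, limit read from the data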
H9c2 TAG inh = reduces triacylglycerol accumulation in H9c2 cells; AID 651582; 230,000 tested, 0.66% active; inhibition, % at 12.5 µM; Nile Red lipid (TAG) fluorescence; cells loaded with 200 µM oleic acid;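 active = pattern-corrected inhibition of lipid staining of at least 50% with the nuclear-stain viability signal not falling by more than 50%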;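 note: 0% = DMSO wells and 100% = triacsin C control wells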
H9c2 TAG conf = confirmation of triacylglycerol accumulation inhibitors; shares compounds with H9c2 TAG inh; H9c2 lipid accumulation, Nile Red fluorescence; cells loaded with 200 µM oleic acid; inhibition, % at 12.5 µM; 990 tested, 71% active;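 active = mean inhibition across replicates of 40% or more; inactive = mean inhibition below 40%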;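 note: plate controls were DMSO only wells for no effect and Triacsin C treated wells for full effect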
Numbers without * were called inactive; . = not tested or not shown. Rows were chosen to be rich in hits. Some 2.3% of all compounds tested hit in one or more screens of this group.

SMILES	FAS TE block	aDG glyco act	H9c2 protect	beta cell repl	Calpain2 inh	H9c2 TAG inh	H9c2 TAG conf
Cc1c(C(=O)N2CC3(CC(c4cccc(NC(=O)CC(c5ccccc5)c5ccccc5)c4)=NO3)C[C@@H]2C(N)=O)cc([N+](=O)[O-])cc1[N+](=O)[O-] (some centres undefined)	37	0	-4	-6	-117	54*	43*
COc1ccc(C[C@H]2CN3C(=NC[C@@H]3Cc3ccc(O)cc3)N2C[C@H](C)NC(=O)CCC2CCCCC2)cc1	12	0	-10	-9	-13	51*	39
CN(Cc1ccccc1)C(=O)c1ccc(Nc2nc(C(N)Cc3ccccc3)cs2)nc1 (centres undefined)	-10	-1	-19	.	.	52*	49*
O=C(Nc1cccc(C(=O)N2CCOCC2)c1)C1CCCCC1	-3	0	.	.	.	.	.
O=C(CNC(=O)c1ccc(Br)cc1)N/N=C/c1cccnc1	-2	0	2	-2	.	.	.
CSc1ccccc1NC(=O)CN(C)CC(=O)c1c(C)[nH]c2ccccc12	3	0	1	1	.	15	.
CCn1ncc(/C=N/N=C2\CCC3C4CCc5cc(O)ccc5C4CCC23C)c1C (centres undefined)	1	1	-18	-5	-137	52*	48*
COc1ccccc1NC(=O)Nc1nc(C(N)Cc2ccc(C(F)(F)F)cc2)cs1 (centres undefined)	-4	1	-24	.	.	79*	69*
COc1ccccc1CCN1CCCC(CN(C)CC(C)(C)CO)C1 (centres undefined)	-4	0	-1	0	.	-5	.
O=C(O)c1ccc(-c2nc(-c3ccccc3Cl)cs2)cc1	0	-1	-6	-3	-28	.	.
COc1ccc2c(ccn2S(=O)(=O)c2ccccc2)c1	17	0	-6	-2	.	.	.
Nc1cc2c(cc1Br)[nH]c(=O)c1ccccc12	1	0	17	.	.	77*	62*
N=c1n(CCO)c2ccccc2n1CCOc1ccc(Cl)cc1Cl	-2	0	9	-6	-34	91*	64*
Cc1ccc(C)c(NCCCCC(=O)O)c1	-11	0	7	.	.	.	.
CC(=O)Nc1cccc(-c2ccnc3c2CC(C(=O)NCCN(C)C)O3)c1 (centres undefined)	-9	0	4	.	.	6	.
COc1cc2nc(NCCCN3CCN(C)CC3)n3nc(-c4ccccc4)nc3c2cc1OC	1	0	30	-5	-165	61*	41*
Cc1ccc(S(=O)(=O)c2nc(S(C)(=O)=O)sc2N2CCC(C(N)=O)CC2)cc1	-8	0	2	-3	.	.	.
Cc1ccccc1-n1nc(C)c2cc(C(=O)N3CCN(S(=O)(=O)c4ccc(Cl)cc4)CC3)sc21	45	1	-10	-3	-194	-10	.
O=c1cc(-c2ccccc2)[nH]c2ccccc12	-4	0	22	-4	4	66*	49*
CCCCNC(=O)Nc1ccc(C2SCCS2)cc1	6	0	0	-3	19	57*	-9
O=C(Nc1ccc2ccccc2c1)[C@@H]1C[C@H]1[C@@H](NP(=O)(c1ccccc1)c1ccccc1)c1ccccc1	16	0	3	-8	-56	52*	34
O=C(O)Cn1nnc(-c2ccccc2)c1COc1ccccc1	-4	0	6	.	.	4	.
COc1cc(C(=O)NCCC2=CCCCC2)ccc1OC1CCN(C(C)=O)CC1	-1	1	1	0	.	1	.
c1ccc2oc(-c3ccc(Nc4nc(N5CCOCC5)nc(N5CCOCC5)n4)cc3)nc2c1	22	0	14	.	.	11	.
CCNc1nc(SC(C)C(=O)Nc2ccccc2)nc(N(C)C)n1 (centres undefined)	2	0	-4	-3	-16	54*	28
SMILES	FAS TE block	aDG glyco act	H9c2 protect	beta cell repl	Calpain2 inh	H9c2 TAG inh	H9c2 TAG conf
O=C1C=CC(O)C2(CO)OC12 (centres undefined)	-8	0	0	.	.	81*	86*
CC1CCCC(C)N1C(=O)COC(=O)CSc1ccc(C(N)=O)cc1[N+](=O)[O-] (centres undefined)	-1	0	3	-4	.	1	.
COc1cc(-c2ccc3oc(-c4cccc(C)c4)c(C#CC4(O)CCCCC4)c3c2)cc(OC)c1OC	18	-1	12	-6	.	51*	53*
O=C(NCCc1ccc(Cl)cc1)C(=O)Nc1cc2c3c(c1)CC(=O)N3CCC2	4	0	42	1	.	24	.
CC1CCN(c2cc(N3CCC(C)CC3)c([N+](=O)[O-])cc2/C=C(\C#N)c2nn(-c3ccccc3)c(N)c2C#N)CC1	18	-1	-18	-3	-23	52*	49*
CN1CCN(CCCN2c3ccccc3Sc3ccc(Cl)cc32)CC1	3	0	-8	-8	-7	17	.
COCCNC(=O)c1cc2c(-c3ccc(Cl)cc3)nn(C)c2s1	10	0	2	5	-292	52*	45*
Cc1ccc(/C=N/NC(=O)Cc2c[nH]c3ccccc23)c(C)c1	5	0	14	0	-63	54*	44*
O=C(CCN1C(=O)/C(=C/c2cccs2)SC1=S)N1CCCCC1	0	0	-4	-3	.	.	.
CC1(C(=O)NS(=O)(=O)C2CC2)CCN(C(=O)c2cc(F)cc(F)c2)C1 (centres undefined)	-7	0	4	.	.	11	.
CCOc1ccc(S(=O)(=O)NCc2ccccn2)cc1NC(=O)c1ccccc1	-2	0	-1	-1	.	58*	78*
COc1ccc(CCN2C(=O)CCC3=C2CCCC3=O)cc1OC	0	0	4	.	.	.	.
CCOc1ccc(/C=N/OCC(=O)Nc2cc(S(=O)(=O)N3CCOCC3)ccc2OC)cc1	-1	0	-5	1	.	-10	.
CCN(C(=O)COC(=O)c1ccc([N+](=O)[O-])o1)c1cccc2ccccc12	34	0	7	-2	.	69*	88*
COc1ccc(OC)c(C2CC(c3ccccc3)=NN2C(=S)Nc2ccccc2)c1 (centres undefined)	42	0	5	-2	-8	52*	50*
C[C@H](O)C#Cc1ccc2c(c1)O[C@@H](CN(C)Cc1ccc(-c3ccccc3)cc1)[C@H](C)CN([C@@H](C)CO)S2(=O)=O	25	0	18	.	.	64*	66*
Cc1ccc(NC(=S)N(CCCN2CCCC2)Cc2cccn2Cc2ccc(Cl)cc2)cc1Cl	26	0	-16	-6	22	78*	93*
